Experiments:
[1] = biological target: T1, Aspartate--tRNA(Asp/Asn) ligase (Mycobacterium tuberculosis (strain ATCC 25618 / H37Rv)) (UniProt P9WFW3); assay: Assay for Asp RNA synthetase-1 from Mycobacterium tuberculosis; type: functional; set-up: scale not given: direction of the effect not stated beside the values; details: 30 µM; further: in the data most compounds retested in dose-response had high values
T1 sequence (whole entry): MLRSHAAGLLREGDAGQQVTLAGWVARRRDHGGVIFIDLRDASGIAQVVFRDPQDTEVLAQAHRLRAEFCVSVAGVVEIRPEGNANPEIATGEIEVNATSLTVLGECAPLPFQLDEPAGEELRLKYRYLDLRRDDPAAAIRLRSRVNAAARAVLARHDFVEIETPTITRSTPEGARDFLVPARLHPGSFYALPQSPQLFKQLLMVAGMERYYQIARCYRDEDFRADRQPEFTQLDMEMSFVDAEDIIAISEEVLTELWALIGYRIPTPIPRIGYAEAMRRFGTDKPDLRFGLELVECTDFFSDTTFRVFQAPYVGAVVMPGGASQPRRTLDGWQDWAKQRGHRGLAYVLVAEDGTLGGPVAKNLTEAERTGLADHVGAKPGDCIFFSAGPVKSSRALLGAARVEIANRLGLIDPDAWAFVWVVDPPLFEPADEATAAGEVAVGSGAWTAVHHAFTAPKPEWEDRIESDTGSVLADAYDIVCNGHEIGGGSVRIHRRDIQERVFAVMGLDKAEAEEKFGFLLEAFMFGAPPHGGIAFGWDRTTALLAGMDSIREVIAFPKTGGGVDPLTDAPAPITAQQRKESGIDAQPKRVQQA

[2] = biological target: Shiga toxin 2 (Escherichia coli O157:H7) (UniProt P09385+P09386); assay: E. coli 0.157:H7 Shiga Toxin SOP - stx2 screening assay; type: functional; set-up: scale not given: direction of the effect not stated beside the values; details: 30 µM

SMILES	Percent Effect [1]	Percent Effect [2]
CC(C)c1nc(C2CCCN2C(=O)c2ccc(N(C)C)nn2)no1 (stereo not given)	5.45%	18.3%
O=C(c1ccc(F)cc1)N1CCC2(CCCN2CC2CC2)CC1	-2.16%	-20.9%
Cc1ccc(C(=O)N2CCN(CCCSCC#N)CC2)o1	3.17%	-67.1%
COc1ccc(N2CCC(C(=O)/N=c3/[nH]ccs3)CC2)nn1	-0.842%	-7.73%
Cc1cc(C(=O)NC2CCc3nc(C)cn3C2)[nH]n1 (stereo not given)	-3.72%	-2.92%
CCCOc1ccc(CNC(=O)N2CCC(C(N)=O)C2)cc1 (stereo not given)	0.4%	-0.133%
CCc1nnc2n1CCN(Cc1nc(-c3ccoc3)no1)C2	-5.61%	-17.8%
Cc1noc(C)c1-c1cncc(C2CCCN2Cc2ccncc2)n1 (stereo not given)	1.92%	-6.19%
CC(C)c1noc(CN2CCN(C(=O)c3ccccc3F)CC2)n1	-2.91%	12.1%
Cc1ccc(C(NC(=O)CC2CCN(C(C)C)CC2)C(=O)O)cc1 (stereo not given)	-0.279%	10.7%
CC(C)(C)n1ncc2c1NC(=O)CC2c1ccc(OCC(N)=O)cc1 (stereo not given)	-2.88%	21.3%
CC(C)(C)C(O)CN1CCN(C(=O)c2cccc3[nH]ncc23)CC1 (stereo not given)	-5.46%	-5.59%
c1ccc(-c2ccc3nc(C4CCN(CC5CC5)CC4)nn3c2)cc1	1.41%	-51.6%
O=S(=O)(CCCN1CCCC1Cn1cccn1)c1ccccc1 (stereo not given)	-2.01%	-4.23%
COCCC(=O)N1CCN(C)c2ncccc2C1	4.52%	-19.6%
CC(C)CN1C(=O)c2ccc(C(=O)NCCc3c[nH]cn3)cc2C1=O	0.813%	-22.9%
NC(=O)c1ccc(CN2CCCC(O)C2)cc1 (stereo not given)	-3.73%	-9.74%
O=C(Cc1ccsc1)N1CCC(n2nc(-c3ccco3)ccc2=O)CC1	-0.938%	18.8%
Cc1cnn(CC2CN(CC(=O)NCCc3cccs3)CCO2)c1 (stereo not given)	-11.2%	6.55%
C[C@@H]1CN(C2(C(=O)N3CCCCCC3)Cc3ccccc3C2)C[C@H](C)O1	-2.09%	3.06%
CN(Cc1nnc(C2CC2)n1C)C1CCN(CCc2cccs2)C1 (stereo not given)	1.39%	-43.7%
CCNC(=O)N1CCN(Cc2nc3ccccc3[nH]2)[C@@H]2CS(=O)(=O)C[C@@H]21	2.89%	-6.12%
Cc1cnn(CC2CCCCN2C(=O)c2ccc3[nH]nnc3c2)c1 (stereo not given)	0.548%	30.9%
CCSCCNC(=O)C(c1cccc(F)c1)N(C)C (stereo not given)	0.0558%	12.8%
CC(C)NC(=O)N1CCN(CC2CC2)CC2(CC(=O)N(C)C2)C1 (stereo not given)	0.324%	-11.9%

SMILES	Percent Effect [1]	Percent Effect [2]
O=C(N[C@@H]1CCNC[C@H]1O)c1ccc(F)c(Cl)c1	-0.19%	12.3%
Cn1cc(CN2CCCC3(CCN(c4nncs4)C3)C2)cn1 (stereo not given)	6.31%	-11.3%
Cc1cncc(C(=O)N2CCC(Cn3cc(-c4ccsc4)nn3)CC2)c1	-0.792%	-26.5%
Cc1n[nH]c(C(=O)NCc2ccnc(OCC(F)(F)F)c2)c1Br	-3.15%	9.67%
Cc1nc([C@@H]2C[C@@H]3CCN(C(=O)c4occc4C)C[C@H]3O2)no1	10.9%	-14.5%
CC(C)c1nnc2n1CCN(CC(=O)Nc1sccc1C#N)C2	8.51%	16.9%
Cc1ccc(N2CCCN(C(=O)CC3CCCO3)CC2)nn1 (stereo not given)	10.1%	18.1%
CN(C)CCN1CCC2(CC1)CN(c1cccnc1)C(=O)CO2	4.6%	-5.11%
COCCNS(=O)(=O)c1cccc2c1CN(C(=O)c1ccccc1)CC2	-2.79%	-27.5%
CCS(=O)(=O)c1ccccc1N1CCC(NC(C)=O)CC1	-0.991%	11.9%
OC(CNCCn1cccn1)c1ccc2c(c1)OCCO2 (stereo not given)	-4.48%	3.64%
O=C(c1ccc[nH]1)N1C[C@H]2CC[C@@H]1CN(C1Cc3ccccc3C1)C2	2.83%	10.5%
c1ccc(C(OCCNC2CCc3ncnn3C2)c2ccccc2)cc1 (stereo not given)	2.94%	-14.7%
CC(C)Nc1nc(N2CCCC2)nc2c1CN(C(C)C)CC2	2.18%	-118%
O=C(CCc1ccccc1)C1CCCN(C(=O)c2ncc(F)cc2F)C1 (stereo not given)	7.65%	2.26%
COc1ncnc2c1CCN(c1cc(C(F)(F)F)ncn1)CC2	3.67%	-1.32%
COCc1noc(-c2ccc(N3CCCCC3CO)nc2)n1 (stereo not given)	-2.46%	-5%
Cc1cnc(C(=O)N(CCN(C)C)Cc2ccc(Cl)cc2)cn1	-1.59%	5.25%
CN(C)c1ccc(CNC(=O)c2ccc(Cl)cc2F)cc1	-7.82%	0.494%
O=C(NCc1nnc2n1CCCCC2)N1CCc2sccc2C1	-4.29%	-45.2%
CC(=O)N1CCC2(CCN(C(=O)c3ccc(Cl)c(C(F)(F)F)c3)CC2)C1	4.41%	11.4%
COCC1CN(C(=O)C2=CCCCC2)Cc2cnn(CC3CC3)c21 (stereo not given)	0.918%	-7.05%
CCOC1CCN(C(=O)c2cnn(-c3ccccc3Cl)c2)CC1	2.29%	28.9%
Cc1nc(NCCc2ccc(Cl)cc2)cc(C(=O)N2CCOCC2)n1	12.1%	-64.7%
COc1ccccc1CC(=O)N1CCC(NCc2cccnc2)CC1	1.11%	22.4%
